# Measurements as given in PubChem BioAssay AID1159580 (chemical genetic matrix, 2015).
# Hit rate of the full screen: of about 5,500 compounds, about 2,000 (36%) were called active. Not shown: some 18% with an inconclusive outcome. This is one part of the list. A number with no mark means an inactive call. Rule as the data show it: active = normalized growth mostly below about 0.91 (no sharp cut-off); inconclusive = no clear call, values can overlap the other calls; inactive = mostly above about 0.92.
# Assay: chemical genetic growth profiling, strain panel (AID 1159580);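 also: tested at 20 µM; growth read once vehicle control cultures reached saturation at 30 °C; 1 = growth at the plate median or of vehicle wells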
# Settings: S. cerevisiae deletion strains, growth OD
compound,measurement,setting,value
COc1ccc(C(=O)c2ccccc2)c(O)c1O,normalized growth,"locus YAL013W, strain DEP1, stronger effect = lower value",0.929
same,normalized growth,"locus YAL021C, strain ccr4, stronger effect = lower value",0.981
same,normalized growth,"locus YAL026C, strain drs2, stronger effect = lower value",0.973
same,normalized growth,"locus YAL030W, strain snc1, stronger effect = lower value",0.974
same,normalized growth,"locus YBL061C, strain skt5, stronger effect = lower value",0.973
same,normalized growth,"locus YBR009C, strain hhf1, stronger effect = lower value",0.973
same,normalized growth,"locus YBR021W, strain FUR4, stronger effect = lower value",0.853
same,normalized growth,"locus YBR023C, strain chs3, stronger effect = lower value",0.969
same,normalized growth,"locus YBR171W, strain sec66, stronger effect = lower value",0.945
same,normalized growth,"locus YBR229C, strain ROT2, stronger effect = lower value",0.999
same,normalized growth,"locus YBR231C, strain swc5, stronger effect = lower value",0.962
same,normalized growth,"locus YBR279W, strain paf1, stronger effect = lower value",0.957
same,normalized growth,"locus YCL011C, strain gbp2, stronger effect = lower value",0.968
same,normalized growth,"locus YCL016C, strain dcc1, stronger effect = lower value",0.986
same,normalized growth,"locus YCL029C, strain bik1, stronger effect = lower value",0.956
same,normalized growth,"locus YCL061C, strain MRC1, stronger effect = lower value",0.968
same,normalized growth,"locus YCL069W, strain vba3, stronger effect = lower value",0.986
same,normalized growth,"locus YCR088W, strain abp1, stronger effect = lower value",0.981
same,normalized growth,"locus YDL005C, strain med2, stronger effect = lower value",0.971
same,normalized growth,"locus YDL035C, strain GPR1, stronger effect = lower value",0.974
same,normalized growth,"locus YDL040C, strain nat1, stronger effect = lower value",0.985
same,normalized growth,"locus YDL074C, strain BRE1, stronger effect = lower value",0.868
same,normalized growth,"locus YDL101C, strain DUN1, stronger effect = lower value",0.953
same,normalized growth,"locus YDL134C, strain PPH21, stronger effect = lower value",0.904
same,normalized growth,"locus YDL185W, strain tfp1, stronger effect = lower value",0.901 (active)
same,normalized growth,"locus YDL192W, strain arf1, stronger effect = lower value",0.892 (active)
same,normalized growth,"locus YDR001C, strain nth1, stronger effect = lower value",0.975
same,normalized growth,"locus YDR069C, strain doa4, stronger effect = lower value",0.939
same,normalized growth,"locus YDR101C, strain arx1, stronger effect = lower value",0.983
same,normalized growth,"locus YDR137W, strain rgp1, stronger effect = lower value",0.787 (active)
same,normalized growth,"locus YDR159W, strain sac3, stronger effect = lower value",0.975
same,normalized growth,"locus YDR162C, strain NBP2, stronger effect = lower value",0.947
same,normalized growth,"locus YDR195W, strain ref2",1.02
same,normalized growth,"locus YDR297W, strain sur2, stronger effect = lower value",0.966
same,normalized growth,"locus YDR318W, strain mcm21, stronger effect = lower value",0.933
same,normalized growth,"locus YDR334W, strain swr1, stronger effect = lower value",0.951
same,normalized growth,"locus YDR335W, strain msn5, stronger effect = lower value",0.97
same,normalized growth,"locus YDR388W, stronger effect = lower value",0.962
same,normalized growth,"locus YDR392W, strain spt3, stronger effect = lower value",0.851
same,normalized growth,"locus YDR502C, strain sam2, stronger effect = lower value",0.9 (active)
same,normalized growth,"locus YEL003W, strain gim4, stronger effect = lower value",0.96
same,normalized growth,"locus YEL037C, strain rad23, stronger effect = lower value",0.964
same,normalized growth,"locus YEL061C, strain CIN8 (second series), stronger effect = lower value",0.974
same,normalized growth,"locus YEL061C, strain CIN8, stronger effect = lower value",0.967
same,normalized growth,"locus YER015W, strain faa2, stronger effect = lower value",0.965
same,normalized growth,"locus YER016W, strain bim1, stronger effect = lower value",0.972
same,normalized growth,"locus YER110C, stronger effect = lower value",0.936
same,normalized growth,"locus YER111C, strain swi4, stronger effect = lower value",0.97
same,normalized growth,"locus YER155C, strain BEM2 (second series), stronger effect = lower value",0.81 (active)
same,normalized growth,"locus YER155C, strain BEM2, stronger effect = lower value",1.02
same,normalized growth,"locus YER167W, strain BCK2, stronger effect = lower value",0.997
same,normalized growth,"locus YFR010W, strain ubp6, stronger effect = lower value",0.937
same,normalized growth,"locus YGL078C, strain dbp3, stronger effect = lower value",0.909 (active)
same,normalized growth,"locus YGL086W, strain mad1, stronger effect = lower value",0.937
same,normalized growth,"locus YGL167C, strain pmr1, stronger effect = lower value",0.955
same,normalized growth,"locus YGL173C, strain kem1, stronger effect = lower value",0.948
same,normalized growth,"locus YGL227W, strain vid30, stronger effect = lower value",0.99
same,normalized growth,"locus YGL240W, strain doc1, stronger effect = lower value",0.92
same,normalized growth,"locus YGL248W, strain PDE1, stronger effect = lower value",0.92
same,normalized growth,"locus YGL253W, strain hxk2, stronger effect = lower value",0.979
same,normalized growth,"locus YGR078C, strain PAC10, stronger effect = lower value",0.891
same,normalized growth,"locus YGR135W, strain pre9, stronger effect = lower value",0.846 (active)
same,normalized growth,"locus YGR252W, strain gcn5, stronger effect = lower value",0.698 (active)
same,normalized growth,"locus YHR013C, strain ard1, stronger effect = lower value",0.941
same,normalized growth,"locus YHR027C, strain rpn1, stronger effect = lower value",0.959
same,normalized growth,"locus YHR030C, strain SLT2, stronger effect = lower value",0.979
same,normalized growth,"locus YHR079C, strain IRE1 (second series), stronger effect = lower value",0.932
same,normalized growth,"locus YHR094C, strain hxt1, stronger effect = lower value",0.955
same,normalized growth,"locus YHR129C, strain ARP1, stronger effect = lower value",0.927
same,normalized growth,"locus YHR142W, strain chs7, stronger effect = lower value",0.939
same,normalized growth,"locus YHR200W, strain rpn10, stronger effect = lower value",0.937
same,normalized growth,"locus YIL066C, strain RNR3, stronger effect = lower value",0.976
same,normalized growth,"locus YIL073C, strain SPO22, stronger effect = lower value",0.897
same,normalized growth,"locus YIL125W, strain kgd1, stronger effect = lower value",0.969
same,normalized growth,"locus YIR030C, strain dcg1, stronger effect = lower value",0.958
same,normalized growth,"locus YJL092W, strain hpr5, stronger effect = lower value",0.967
same,normalized growth,"locus YJL095W, strain BCK1 (second series), stronger effect = lower value",0.971
same,normalized growth,"locus YJL095W, strain BCK1, stronger effect = lower value",0.724 (active)
same,normalized growth,"locus YJL115W, strain asf1, stronger effect = lower value",0.945
same,normalized growth,"locus YJL129C, strain trk1, stronger effect = lower value",0.966
same,normalized growth,"locus YJL134W, strain LCB3, stronger effect = lower value",0.991
same,normalized growth,"locus YJL154C, strain vps35, stronger effect = lower value",0.972
same,normalized growth,"locus YJL164C, strain tpk1, stronger effect = lower value",0.96
same,normalized growth,"locus YJL166W, strain qcr8, stronger effect = lower value",0.973
same,normalized growth,"locus YJL168C, strain set2, stronger effect = lower value",0.96
same,normalized growth,"locus YJL187C, strain SWE1 (second series), stronger effect = lower value",0.885
same,normalized growth,"locus YJL187C, strain SWE1, stronger effect = lower value",0.971
same,normalized growth,"locus YJR043C, strain POL32, stronger effect = lower value",0.942
same,normalized growth,"locus YKL009W, strain mrt4, stronger effect = lower value",0.933
same,normalized growth,"locus YKL068W, stronger effect = lower value",0.957
same,normalized growth,"locus YKL085W, strain MDH1 (second series), stronger effect = lower value",0.963
same,normalized growth,"locus YKL085W, strain MDH1, stronger effect = lower value",0.963
same,normalized growth,"locus YKL160W, strain elf1, stronger effect = lower value",0.971
same,normalized growth,"locus YKR001C, strain vps1, stronger effect = lower value",0.781 (active)
same,normalized growth,"locus YKR026C, strain gcn3, stronger effect = lower value",0.964
same,normalized growth,"locus YKR091W, strain srl3, stronger effect = lower value",0.978
same,normalized growth,"locus YLL001W, strain dnm1, stronger effect = lower value",0.974
same,normalized growth,"locus YLL026W, stronger effect = lower value",0.988
same,normalized growth,"locus YLL041C, strain sdh2, stronger effect = lower value",0.957
same,normalized growth,"locus YLR027C, strain aat2, stronger effect = lower value",0.975
same,normalized growth,"locus YLR039C, strain RIC1, stronger effect = lower value",0.788
same,normalized growth,"locus YLR058C, strain SHM2, stronger effect = lower value",0.933
same,normalized growth,"locus YLR102C, strain apc9, stronger effect = lower value",0.974
same,normalized growth,"locus YLR221C, strain rsa3, stronger effect = lower value",0.98
same,normalized growth,"locus YLR258W, strain gsy2, stronger effect = lower value",0.97
same,normalized growth,"locus YLR262C, strain YPT6 (second series), stronger effect = lower value",0.843 (active)
same,normalized growth,"locus YLR262C, strain YPT6, stronger effect = lower value",0.824
same,normalized growth,"locus YLR268W, strain sec22, stronger effect = lower value",0.907
same,normalized growth,"locus YLR320W, strain mms22, stronger effect = lower value",0.936
same,normalized growth,"locus YLR330W, strain CHS5, stronger effect = lower value",0.947
same,normalized growth,"locus YLR342W, strain FKS1 (second series), stronger effect = lower value",0.851
same,normalized growth,"locus YLR342W, strain FKS1, stronger effect = lower value",0.977
same,normalized growth,"locus YLR357W, strain rsc2, stronger effect = lower value",0.885
same,normalized growth,"locus YLR370C, strain arc18, stronger effect = lower value",0.975
same,normalized growth,"locus YLR371W, strain rom2, stronger effect = lower value",0.948
same,normalized growth,"locus YLR384C, strain iki3, stronger effect = lower value",0.968
same,normalized growth,"locus YLR418C, strain cdc73, stronger effect = lower value",0.825 (active)
same,normalized growth,"locus YML016C, strain PPZ1, stronger effect = lower value",0.979
same,normalized growth,"locus YML032C, strain rad52, stronger effect = lower value",0.926
same,normalized growth,"locus YML120C, strain ndi1, stronger effect = lower value",0.967
same,normalized growth,"locus YML124C, strain tub3, stronger effect = lower value",0.957
same,normalized growth,"locus YMR058W, strain fet3, stronger effect = lower value",0.897 (active)
same,normalized growth,"locus YMR078C, strain ctf18, stronger effect = lower value",0.931
same,normalized growth,"locus YMR125W, strain sto1, stronger effect = lower value",0.97
same,normalized growth,"locus YMR129W, stronger effect = lower value",0.973
same,normalized growth,"locus YMR205C, strain PFK2, stronger effect = lower value",0.991
same,normalized growth,"locus YMR223W, strain ubp8, stronger effect = lower value",0.909
same,normalized growth,"locus YMR231W, strain pep5, stronger effect = lower value",0.973
same,normalized growth,"locus YMR307W, strain GAS1, stronger effect = lower value",0.983
same,normalized growth,"locus YNL067W, strain RPL9B, stronger effect = lower value",0.918
same,normalized growth,"locus YNL071W, strain lat1, stronger effect = lower value",0.971
same,normalized growth,"locus YNL153C, strain GIM3, stronger effect = lower value",0.906
same,normalized growth,"locus YNL209W, strain ssb2, stronger effect = lower value",0.965
same,normalized growth,"locus YNL233W, strain BNI4, stronger effect = lower value",0.895
same,normalized growth,"locus YNL248C, strain rpa49, stronger effect = lower value",0.984
same,normalized growth,"locus YNL250W, strain rad50, stronger effect = lower value",0.9
same,normalized growth,"locus YNL271C, strain bni1, stronger effect = lower value",0.908 (active)
same,normalized growth,"locus YNL298W, strain CLA4, stronger effect = lower value",0.965
same,normalized growth,"locus YNL307C, strain MCK1, stronger effect = lower value",0.906 (active)
same,normalized growth,"locus YNL322C, strain KRE1 (second series), stronger effect = lower value",0.978
same,normalized growth,"locus YNR049C, strain mso1, stronger effect = lower value",0.983
same,normalized growth,"locus YNR052C, strain pop2, stronger effect = lower value",0.896 (active)
same,normalized growth,"locus YOL006C, strain TOP1, stronger effect = lower value",0.69
same,normalized growth,"locus YOL012C, strain htz1",0.47
same,normalized growth,"locus YOL147C, strain pex11, stronger effect = lower value",0.963
same,normalized growth,"locus YOR001W, strain rrp6, stronger effect = lower value",0.955
same,normalized growth,"locus YOR061W, strain CKA2, stronger effect = lower value",0.989
same,normalized growth,"locus YOR069W, strain VPS5, stronger effect = lower value",0.948
same,normalized growth,"locus YOR070C, strain gyp1, stronger effect = lower value",0.975
same,normalized growth,"locus YOR080W, strain dia2, stronger effect = lower value",0.989
same,normalized growth,"locus YOR083W, strain WHI5, stronger effect = lower value",0.953
same,normalized growth,"locus YOR106W, strain vam3, stronger effect = lower value",0.932
same,normalized growth,"locus YOR136W, strain idh2, stronger effect = lower value",0.952
same,normalized growth,"locus YOR144C, strain elg1, stronger effect = lower value",0.971
same,normalized growth,"locus YOR184W, strain ser1, stronger effect = lower value",0.996
same,normalized growth,"locus YOR265W, strain rbl2, stronger effect = lower value",0.973
same,normalized growth,"locus YOR270C, strain vph1, stronger effect = lower value",0.854
same,normalized growth,"locus YOR290C, strain snf2, stronger effect = lower value",0.929
same,normalized growth,"locus YOR316C, strain cot1, stronger effect = lower value",0.948
same,normalized growth,"locus YPL051W, strain arl3, stronger effect = lower value",0.936
same,normalized growth,"locus YPL078C, strain atp4, stronger effect = lower value",0.975
same,normalized growth,"locus YPL106C, strain sse1, stronger effect = lower value",0.901
same,normalized growth,"locus YPL240C, strain hsp82, stronger effect = lower value",0.954
same,normalized growth,"locus YPL241C, strain CIN2, stronger effect = lower value",0.977
same,normalized growth,"locus YPR119W, strain clb2, stronger effect = lower value",0.947
same,normalized growth,"locus YPR141C, strain kar3, stronger effect = lower value",0.923
same,normalized growth,"locus YPR163C, strain tif3, stronger effect = lower value",0.813 (active)
same,normalized growth,"locus YPR167C, strain met16, stronger effect = lower value",0.919 (active)
same,normalized growth,"strain wtn01, stronger effect = lower value",0.971
